From PubChem BioAssay (NCI) come the findings set out here.

Among the test systems are NCI-H23 lung; NCI-H226 lung; NCI-H322M lung; HOP-62 NSCLC; NCI-H460 lung; HOP-92 NSCLC; NCI-H522 lung; A549/ATCC NSCLC; 786-0 renal; DU-145 prostate; K-562 leukemia; MALME-3M melanoma; MDA-MB-231 breast; RXF 393 renal; SF-268 CNS; SF-295 CNS; SF-539 CNS; UACC-257 melanoma; M14 melanoma; COLO 205 colon.
Test in all cases: NCI-60 one-dose screen, 48 h (100 = growth as untreated, 0 = no growth, -100 = all killed)
What all share (details): 10 µM unless noted

About 83,000 compounds went through this panel and 20% of them were active in at least one assay; those are over-represented in the sample as a whole.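 Activity criterion: percent growth below 10, measured after cells in 96-well plates were exposed to a single compound concentration for 48 hours.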 Unmarked numbers belong to inactive results. The source made the active and inactive calls.

In the case of `O=C1/C(=C/c2ccccc2)CN(C(=O)c2cccnc2)C/C1=C\c1ccccc1`, the growth in the experiment with NCI-H23 lung is -30.5% (active); in the experiment on NCI-H226 lung, -43.7% (active); with NCI-H322M lung it was 34.1%; in the experiment with HOP-62 NSCLC, 0.894% (active); in the experiment on NCI-H460 lung, -35.1% (active); with HOP-92 NSCLC, 78.7%. Also, the growth is -25.4% (active) in the experiment with NCI-H522 lung; 17.2% in the experiment on A549/ATCC NSCLC; -53.8% (active) in the experiment with 786-0 renal; 14.5% in the experiment on DU-145 prostate; 2.62% (active) with K-562 leukemia; 23.9% in the experiment with MALME-3M melanoma. In addition, the growth in the experiment with MDA-MB-231 breast was 3.84% (active); with RXF 393 renal, -64.1% (active); in the experiment with SF-268 CNS, 17.4%; in the experiment with SF-295 CNS, -8.61% (active); in the experiment on SF-539 CNS, -4.29% (active); with UACC-257 melanoma, 23.9%. In addition, the growth with M14 melanoma is -41.5% (active).

As for `CCN1CCN(CC(=O)Nc2nc3ccc(NCc4ccc(Br)cc4)cc3s2)CC1`, the growth was 70.4% in the experiment with NCI-H23 lung; 64.6% in the experiment on NCI-H226 lung; 84.9% in the experiment on NCI-H322M lung; 64.8% in the experiment on HOP-62 NSCLC; 26.3% with NCI-H460 lung; 40.9% in the experiment on HOP-92 NSCLC. The growth in the experiment on NCI-H522 lung is 99.5%; in the experiment on A549/ATCC NSCLC it was 64.5%; in the experiment on 786-0 renal, 61.3%; in the experiment with DU-145 prostate, 83.9%; in the experiment on K-562 leukemia, -49.7% (active); in the experiment on MALME-3M melanoma it was -68.2% (active). The growth with MDA-MB-231 breast is 45.6%; in the experiment on RXF 393 renal, 63.9%; in the experiment on SF-268 CNS it was 72.1%; with SF-295 CNS, 86.4%; in the experiment on SF-539 CNS, 39.2%; with UACC-257 melanoma, 17.7%. In the experiment with M14 melanoma, the growth was -56.2% (active).

Take `C[C@@H]1O[C@@H](O[C@@H]2C[C@H](c3ccc4c(c3O)C(=O)C3=C(C4=O)[C@@]4(O)C(=O)C[C@](C)(O)C[C@@]4(O)C=C3)O[C@H](C)[C@H]2O)C[C@H](O)[C@@H]1O`: the growth in the experiment with NCI-H23 lung was 93.2%; with NCI-H226 lung, 101%; with NCI-H322M lung it was 108%; in the experiment on HOP-62 NSCLC it was 107%; in the experiment on NCI-H460 lung it was 98.5%; in the experiment on NCI-H522 lung it was 82.8%. The growth in the experiment on A549/ATCC NSCLC was 94.7%; in the experiment on 786-0 renal, 101%; in the experiment with COLO 205 colon, 96.9%; in the experiment with DU-145 prostate, 104%; with K-562 leukemia, 91.3%; with MALME-3M melanoma, 90.7%. Also, the growth was 102% in the experiment on MDA-MB-231 breast; 106% in the experiment with RXF 393 renal; 91.1% in the experiment with SF-268 CNS; 108% with SF-295 CNS; 101% in the experiment on SF-539 CNS; 101% in the experiment with UACC-257 melanoma. Also, the growth in the experiment on M14 melanoma is 98.4%.

Regarding `CCN(CC)c1ccc(/C=C\c2cc(C)c3cc(C)ccc3n2)cc1`, the growth in the experiment on NCI-H23 lung was 30.3%; in the experiment on NCI-H226 lung, 59.5%; in the experiment with NCI-H322M lung, 83%; with HOP-62 NSCLC, 45.6%; with NCI-H460 lung, 16.8%; in the experiment with HOP-92 NSCLC it was -10.9% (active). Further, the growth was 28.6% with NCI-H522 lung; 31.9% in the experiment with A549/ATCC NSCLC; 2.99% (active) in the experiment on 786-0 renal; 61.5% in the experiment on DU-145 prostate; 13.1% in the experiment on K-562 leukemia; 32.9% in the experiment on MALME-3M melanoma. Also, the growth in the experiment on MDA-MB-231 breast is 54.2%; in the experiment on RXF 393 renal, 16.1%; with SF-268 CNS it was 40.2%; in the experiment on SF-295 CNS, 24.4%; in the experiment on SF-539 CNS, 20.1%; in the experiment with UACC-257 melanoma it was 24.4%. Also, the growth with M14 melanoma is 15.9%.

In the case of `COc1ccc(OC)c(Nc2nnc(-c3ccc(Cl)cc3)o2)c1`, the growth is 75% with NCI-H23 lung; 93.8% in the experiment with NCI-H226 lung; 56.9% with NCI-H322M lung; 46.7% with HOP-62 NSCLC; 18.8% in the experiment with NCI-H460 lung; 89.9% in the experiment with NCI-H522 lung. Besides, the growth with A549/ATCC NSCLC was 44.7%; with 786-0 renal, 26.4%; in the experiment with COLO 205 colon, 99.1%; in the experiment with DU-145 prostate, 70%; with K-562 leukemia, 83.5%; with MALME-3M melanoma, 66.9%. Moreover, the growth was 85.6% in the experiment on MDA-MB-231 breast; 90.4% in the experiment with RXF 393 renal; 55.4% in the experiment on SF-268 CNS; 29.2% in the experiment on SF-295 CNS; 50.7% in the experiment with SF-539 CNS; 104% with UACC-257 melanoma. Moreover, the growth in the experiment on M14 melanoma is 93.1%.

Turning to `Cc1ccc(-c2nc(C#N)c(S(=O)(=O)NCCO)o2)cc1`, the growth in the experiment on NCI-H23 lung is 82.3%; in the experiment with NCI-H226 lung, 86.6%; in the experiment on HOP-62 NSCLC it was 90.4%; with NCI-H460 lung, 88.6%; in the experiment with HOP-92 NSCLC it was 66.1%; in the experiment with NCI-H522 lung, -4.75% (active). Further, the growth in the experiment on A549/ATCC NSCLC was 90%; with 786-0 renal it was 61.3%; with COLO 205 colon it was 43.1%; with DU-145 prostate, 90%; in the experiment with K-562 leukemia, 29.8%; in the experiment on MALME-3M melanoma, 75.5%. In addition, the growth was 75.6% in the experiment with MDA-MB-231 breast; 56.6% in the experiment on RXF 393 renal; 87.4% in the experiment with SF-268 CNS; 101% in the experiment on SF-295 CNS; 46.6% with SF-539 CNS; 71.4% in the experiment on UACC-257 melanoma. Further, the growth in the experiment on M14 melanoma was 32.5%.

In the case of `COc1ccc2nc3ccccc3c(NCc3ccccc3)c2c1`, the growth with NCI-H23 lung is 21.5%; with NCI-H226 lung, 34.4%; with HOP-62 NSCLC it was 33.6%; in the experiment on NCI-H460 lung, 6.31% (active); in the experiment on NCI-H522 lung it was 34.6%; with A549/ATCC NSCLC, 18.2%. Also, the growth with 786-0 renal was 22.3%; with COLO 205 colon, -19.1% (active); with DU-145 prostate, 22.5%; in the experiment with K-562 leukemia, 5.75% (active); in the experiment on MALME-3M melanoma, 22.5%; in the experiment with MDA-MB-231 breast, 27.8%. Moreover, the growth in the experiment with RXF 393 renal is 5.86% (active); in the experiment with SF-268 CNS it was 44.2%; with SF-295 CNS it was 19.7%; in the experiment on SF-539 CNS it was 11.8%; in the experiment with UACC-257 melanoma it was 27.1%; in the experiment on M14 melanoma it was 26%.

Consider `O=C(NCc1ccccc1O)c1cccc2ccccc12`, for which the growth with NCI-H23 lung is 47.8%; in the experiment on NCI-H226 lung it was 76.7%; in the experiment on HOP-62 NSCLC, 86.5%; with NCI-H460 lung it was 70.3%; in the experiment with HOP-92 NSCLC it was -8.54% (active); in the experiment with NCI-H522 lung it was 65.8%. Further, the growth in the experiment with A549/ATCC NSCLC was 87.4%; in the experiment on 786-0 renal it was 72.7%; with DU-145 prostate it was 95.6%; in the experiment on K-562 leukemia, 55.1%; in the experiment with MALME-3M melanoma, 48.7%; in the experiment on MDA-MB-231 breast, 68.9%. Further, the growth in the experiment on RXF 393 renal is 95.2%; in the experiment on SF-268 CNS, 87.9%; with SF-295 CNS, 87.3%; in the experiment on SF-539 CNS, 63.5%; in the experiment with UACC-257 melanoma it was 75.5%; in the experiment on M14 melanoma, 75.8%.
